From PubChem BioAssay (NCI)
Compounds without any hit were thinned out: in the full panel of roughly 83,000, 20% have a hit.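 For each line, cells grew in 96-well plates with the test compound present at a single concentration for 48 hours.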 Unmarked numbers belong to inactive results. Activity calls are given as the source filed them.

test system: HOP-92 NSCLC; test: NCI-60 one-dose screen, 48 h (100 = growth as untreated, 0 = no growth, -100 = all killed); details: 10 µM unless noted
Experimental: Growth inhibition of the HOP-92 human Non-Small Cell Lung tumor cell line is measured as a screen for anti-cancer activity. Cells are grown in 96 well plates and exposed to the test compound for 48 hours. Compounds are tested at a single concentration, which is 10^-5 M for most compounds. The reported endpoint is percent growth (GI% or GIPRCNT), where numbers from 0 - 100% represent growth inhibition, and numbers from -100% - 0 represent cell death. For example, a value of 40 represents 60% growth inhibition. A value of 0 means no net growth occurred over the course of the experiment. A value of -40 indicates 40% of cells at the beginning of the experiment died by the end of the experiment. A value of -100 means all cells are dead at the end of the experiment.
NCI-60 Human Tumor Cell Lines Screen was performed using the standard one-dose NCI protocol, which is described in more detail at https://dtp.cancer.gov/discovery_development/nci-60/default.htm.
Compounds with GIPRCNT values below 10 were considered active. Activity score was based on GIPRCNT using the following formula: […]
Score is 0 for GIPRCNT values of 100 or above, 50 for GIPRCNT values of 0, and 100 for GIPRCNT values of -100.

SMILES	growth
CCc1ccc(C(c2ccc(CC)cc2)C(Cl)(Cl)CCl)cc1	55.2%
CCOC(=O)N1CCN(c2nc(Nc3cc(C)[nH]n3)c3ccccc3n2)CC1	31.3%
COc1ccc(/C=C2\N=C3Sc4cc(Cl)ccc4C(=O)N3C2=O)cc1	82.6%
O=C(NC(Cc1ccccc1)C(=O)CCl)OCc1ccccc1 (stereo not given)	73%
CC/C=C\C[C@H](F)C/C=C1/C(=O)C=C[C@@H]1C/C=C\CCCC(=O)O	109%
O=C(O)c1cn(C2CC2)c2cc(N3CCN(Cc4nc5c(cnn5-c5ccc([N+](=O)[O-])cc5)c(=O)[nH]4)CC3)c(F)cc2c1=O	112%
COc1ccc(/C=c2/c(=O)[nH]c3nc4sc(C)c(C)c4c(=O)n23)cc1	92.6%
Cc1cc(=O)oc2cc(Oc3nc(-c4cccs4)cn4c(-c5cccs5)cnc34)ccc12	7.71% (active)
O=C1Nc2ccccc2C12CC(c1ccccc1)=NN2 (stereo not given)	59.2%
Cc1cc(Nc2nc(-c3cccnc3)nc3ccccc23)n[nH]1	55.3%
COc1c2ccccc2c(OC)c2[nH]c(=O)ccc12	72.9%
Cc1ccc(NC(=O)c2sc3nc4c(cc3c2N)C(=O)CCC4)cc1C	90.8%
COc1ccc(S(=O)(=O)NCCCNc2nccc(-c3c(-c4cccc(N)c4)nc4sccn34)n2)cc1	92.8%
COc1ccc(C(=O)/C=C/c2c[n+](=O)c3ccc(F)cc3n2[O-])cc1	85.7%
COCCOC(=O)C1=C(C)NC(=S)NC1c1ccc2c(c1)OCO2 (stereo not given)	108%
CCCCCCCCCCNC(=O)CCl	36.2%
O=C1/C(=C/c2ccc(Cl)cc2Cl)CN(S(=O)(=O)c2ccccc2)C/C1=C\c1ccc(Cl)cc1Cl	-3.29% (active)
COc1cc2c(cc1O)CCc1cc(O)cc(OC)c1-2	103%
COc1ccc(-c2cc(-c3cccnc3)nc3sc4c(=O)n(-c5ccc(C)cc5)nnc4c23)cc1OC	74.4%
C/C=C/C(N)=O	91.1%

SMILES	growth
CCN(CC)CC(C)(C)C(=O)/C=C/c1ccccc1	34.7%
CCN(CC)CCCCNc1ccc(NCCCCN(CC)CC)c2c1C(=O)c1ccccc1C2=O	55.5%
O=C1c2ccccc2-c2nccc3cc(Cl)nc1c23	21.2%
COc1cc2c(=O)n(CC3CCCCC3)c3c4cc[nH]c4ncc3c2cc1OC	1.65% (active)
O=C(O)c1cccc2c1-c1ccccc1C2=O	80.8%
CC/C=C\C[C@H](O)C/C=C1/C(=O)C=C[C@@H]1C/C=C\CCCC(N)=O	37.6%
O=C(/C=C/c1cccc(Br)c1)c1ccccc1	79%
Nc1c(C(=O)Nc2ccccc2Cl)sc2nc3c(cc12)CCCCCC3	39.4%
COc1ccc2nc3cc(Cl)ccc3c(N3CCN(c4ccnc(N5CCOCC5)n4)CC3)c2c1	56.3%
O=C1/C(=C\c2cn(C(=O)c3ccc(Cl)cc3)c3ccccc23)c2ccccc2N1c1c(Cl)cccc1Cl	79.9%
CC(C)[C@H]1COC(=O)N1[C@@H]1C(=O)N([C@@H](CCC(=O)N2CCN(C3CCCC3)CC2)C(=O)N[C@@H]2CCCc3ccccc32)[C@@H]1/C=C/c1cccc(Br)c1	44.7%
CCC(c1ccc(O)cc1)C(CC)c1ccc(O)c(F)c1 (stereo not given)	59.5%
CCCCCC(=O)N(CCCC)CCCC	91.7%
O=c1ccc2cc3ccccc3cc2[nH]1	84.8%
Clc1ccc(-c2nnc(COc3ccccc3Cl)o2)cc1	49.2%
COc1ccc(Cl)cc1Nc1nc(C(F)(F)F)ccc1C(=O)N/N=C/c1cccnc1	56.8%
O=C1Nc2c(ccc(Cl)c2Cl)/C1=C/c1cc(Br)c(O)c(Br)c1	67.1%
COCCCN=C(N)c1ccc(NC(=O)c2ccc(C(=O)Nc3ccc(C(N)=NCCCOC)cc3)cc2)cc1	134%
CC(=O)O[C@H]1CC[C@]2(C)[C@H]3CC[C@@H]4[C@H]5[C@H](C(C)C)CC[C@]5(C(=O)OCC(CO)(CO)N=C(N)N)CC[C@@]4(C)[C@]3(C)CC[C@H]2C1(C)C	32%
CCN(CC)CCCC(C)Nc1ccnc2c(OC)cccc12 (stereo not given)	130%
